Measurements from PubChem BioAssay AID1159580 (chemical genetic matrix, 2015).
The whole screen tested about 5,500 compounds, of which about 2,000 (36%) were called active. Roughly 18% stayed inconclusive and do not appear here. No stated cut-off is given here; in the data, active means normalized growth mostly below about 0.91 (no sharp cut-off); inconclusive means no clear call, values can overlap the other calls; inactive means mostly above about 0.92. Some of the results follow.

Assay: chemical genetic growth profiling, strain panel (AID 1159580);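 further: tested at 20 µM; growth read once vehicle control cultures reached saturation at 30 °C; 1 = growth at the plate median or of vehicle wells; lower values mean less growth of the strain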
Conditions: growth OD

Measured: normalized growth

CC(=O)Oc1ccc(C(c2ccc(OC(C)=O)cc2)c2ccccn2)cc1
inactive: S. cerevisiae deletion strains, locus YJR075W, strain HOC1, active compounds read low 0.978 | S. cerevisiae deletion strains, locus YKL009W, strain mrt4, active compounds read low 0.985 | S. cerevisiae deletion strains, locus YKL068W, active compounds read low 1 | S. cerevisiae deletion strains, locus YKL085W, strain MDH1 (second series), active compounds read low 0.986 | S. cerevisiae deletion strains, locus YKL085W, strain MDH1, active compounds read low 0.986 | S. cerevisiae deletion strains, locus YKL160W, strain elf1, active compounds read low 1.03 | S. cerevisiae deletion strains, locus YKL190W, strain CNB1, active compounds read low 0.989 | S. cerevisiae deletion strains, locus YKR001C, strain vps1, active compounds read low 0.984 | S. cerevisiae deletion strains, locus YKR026C, strain gcn3, active compounds read low 1.01 | S. cerevisiae deletion strains, locus YKR091W, strain srl3, active compounds read low 1.02 | S. cerevisiae deletion strains, locus YLL001W, strain dnm1, active compounds read low 1.01 | S. cerevisiae deletion strains, locus YLL026W, active compounds read low 1.02 | S. cerevisiae deletion strains, locus YLL041C, strain sdh2, active compounds read low 1.03 | S. cerevisiae deletion strains, locus YLR027C, strain aat2, active compounds read low 1.02 | S. cerevisiae deletion strains, locus YLR039C, strain RIC1, active compounds read low 0.986 | S. cerevisiae deletion strains, locus YLR058C, strain SHM2, active compounds read low 0.984 | S. cerevisiae deletion strains, locus YLR102C, strain apc9, active compounds read low 0.995 | S. cerevisiae deletion strains, locus YLR113W, strain HOG1, active compounds read low 0.953 | S. cerevisiae deletion strains, locus YLR221C, strain rsa3, active compounds read low 1.02 | S. cerevisiae deletion strains, locus YLR258W, strain gsy2, active compounds read low 1.03 | S. cerevisiae deletion strains, locus YLR262C, strain YPT6 (second series), active compounds read low 1.01 | S. cerevisiae deletion strains, locus YLR262C, strain YPT6, active compounds read low 0.969 | S. cerevisiae deletion strains, locus YLR268W, strain sec22, active compounds read low 0.992 | S. cerevisiae deletion strains, locus YLR320W, strain mms22, active compounds read low 1 | S. cerevisiae deletion strains, locus YLR330W, strain CHS5, active compounds read low 0.988 | S. cerevisiae deletion strains, locus YLR342W, strain FKS1 (second series), active compounds read low 1.02 | S. cerevisiae deletion strains, locus YLR342W, strain FKS1, active compounds read low 1.01 | S. cerevisiae deletion strains, locus YLR357W, strain rsc2, active compounds read low 1.08 | S. cerevisiae deletion strains, locus YLR370C, strain arc18, active compounds read low 1.03 | S. cerevisiae deletion strains, locus YLR371W, strain rom2, active compounds read low 0.983 | S. cerevisiae deletion strains, locus YLR384C, strain iki3, active compounds read low 1.02 | S. cerevisiae deletion strains, locus YLR418C, strain cdc73, active compounds read low 0.999 | S. cerevisiae deletion strains, locus YML016C, strain PPZ1, active compounds read low 0.981 | S. cerevisiae deletion strains, locus YML032C, strain rad52, active compounds read low 0.998 | S. cerevisiae deletion strains, locus YML120C, strain ndi1, active compounds read low 1 | S. cerevisiae deletion strains, locus YML124C, strain tub3, active compounds read low 0.992 | S. cerevisiae deletion strains, locus YMR058W, strain fet3, active compounds read low 1.01 | S. cerevisiae deletion strains, locus YMR078C, strain ctf18, active compounds read low 0.985 | S. cerevisiae deletion strains, locus YMR125W, strain sto1, active compounds read low 1.02 | S. cerevisiae deletion strains, locus YMR129W, active compounds read low 1.02 | S. cerevisiae deletion strains, locus YMR205C, strain PFK2, active compounds read low 0.985 | S. cerevisiae deletion strains, locus YMR223W, strain ubp8, active compounds read low 0.987 | S. cerevisiae deletion strains, locus YMR231W, strain pep5, active compounds read low 1.02 | S. cerevisiae deletion strains, locus YMR263W, strain SAP30, active compounds read low 0.963 | S. cerevisiae deletion strains, locus YMR307W, strain GAS1, active compounds read low 0.934 | S. cerevisiae deletion strains, locus YNL067W, strain RPL9B, active compounds read low 0.965 | S. cerevisiae deletion strains, locus YNL071W, strain lat1, active compounds read low 1.01 | S. cerevisiae deletion strains, locus YNL183C, strain NPR1, active compounds read low 0.928 | S. cerevisiae deletion strains, locus YNL209W, strain ssb2, active compounds read low 1 | S. cerevisiae deletion strains, locus YNL233W, strain BNI4, active compounds read low 0.971 | S. cerevisiae deletion strains, locus YNL248C, strain rpa49, active compounds read low 1.03 | S. cerevisiae deletion strains, locus YNL250W, strain rad50, active compounds read low 0.98 | S. cerevisiae deletion strains, locus YNL271C, strain bni1, active compounds read low 0.985 | S. cerevisiae deletion strains, locus YNL298W, strain CLA4, active compounds read low 0.989 | S. cerevisiae deletion strains, locus YNL307C, strain MCK1, active compounds read low 0.989 | S. cerevisiae deletion strains, locus YNL322C, strain KRE1 (second series), active compounds read low 1.01 | S. cerevisiae deletion strains, locus YNL322C, strain KRE1, active compounds read low 1 | S. cerevisiae deletion strains, locus YNR049C, strain mso1, active compounds read low 1.01 | S. cerevisiae deletion strains, locus YNR052C, strain pop2, active compounds read low 0.997 | S. cerevisiae deletion strains, locus YOL012C, strain htz1 1.18 | S. cerevisiae deletion strains, locus YOL147C, strain pex11, active compounds read low 0.979 | S. cerevisiae deletion strains, locus YOR001W, strain rrp6, active compounds read low 0.973 | S. cerevisiae deletion strains, locus YOR061W, strain CKA2, active compounds read low 0.995 | S. cerevisiae deletion strains, locus YOR069W, strain VPS5, active compounds read low 0.989 | S. cerevisiae deletion strains, locus YOR070C, strain gyp1, active compounds read low 1 | S. cerevisiae deletion strains, locus YOR080W, strain dia2, active compounds read low 1.02 | S. cerevisiae deletion strains, locus YOR083W, strain WHI5, active compounds read low 1.02 | S. cerevisiae deletion strains, locus YOR106W, strain vam3, active compounds read low 1.05 | S. cerevisiae deletion strains, locus YOR136W, strain idh2, active compounds read low 0.975 | S. cerevisiae deletion strains, locus YOR144C, strain elg1, active compounds read low 0.984 | S. cerevisiae deletion strains, locus YOR184W, strain ser1, active compounds read low 1.01 | S. cerevisiae deletion strains, locus YOR231W, strain MKK1, active compounds read low 0.974 | S. cerevisiae deletion strains, locus YOR265W, strain rbl2, active compounds read low 1 | S. cerevisiae deletion strains, locus YOR270C, strain vph1, active compounds read low 1.02 | S. cerevisiae deletion strains, locus YOR290C, strain snf2, active compounds read low 1.04 | S. cerevisiae deletion strains, locus YOR316C, strain cot1, active compounds read low 0.984 | S. cerevisiae deletion strains, locus YPL051W, strain arl3, active compounds read low 1.01 | S. cerevisiae deletion strains, locus YPL078C, strain atp4, active compounds read low 1.01 | S. cerevisiae deletion strains, locus YPL106C, strain sse1, active compounds read low 1.03 | S. cerevisiae deletion strains, locus YPL240C, strain hsp82, active compounds read low 1.02 | S. cerevisiae deletion strains, locus YPL241C, strain CIN2, active compounds read low 0.996 | S. cerevisiae deletion strains, locus YPL256C, strain CLN2, active compounds read low 1 | S. cerevisiae deletion strains, locus YPR119W, strain clb2, active compounds read low 0.996 | S. cerevisiae deletion strains, locus YPR141C, strain kar3, active compounds read low 0.974 | S. cerevisiae deletion strains, locus YPR163C, strain tif3, active compounds read low 0.996 | S. cerevisiae deletion strains, locus YPR167C, strain met16, active compounds read low 0.989 | S. cerevisiae deletion strains, strain wtn01, active compounds read low 1.01 | S. cerevisiae strains, strain wild type, active compounds read low 1
